Z-score data for nine molecules are collected here from PubChem BioAssay.

SMILES strings stand for the structures.

NADPH oxidase 5 (Homo sapiens), sequence (Q96PH1 whole entry, looked up): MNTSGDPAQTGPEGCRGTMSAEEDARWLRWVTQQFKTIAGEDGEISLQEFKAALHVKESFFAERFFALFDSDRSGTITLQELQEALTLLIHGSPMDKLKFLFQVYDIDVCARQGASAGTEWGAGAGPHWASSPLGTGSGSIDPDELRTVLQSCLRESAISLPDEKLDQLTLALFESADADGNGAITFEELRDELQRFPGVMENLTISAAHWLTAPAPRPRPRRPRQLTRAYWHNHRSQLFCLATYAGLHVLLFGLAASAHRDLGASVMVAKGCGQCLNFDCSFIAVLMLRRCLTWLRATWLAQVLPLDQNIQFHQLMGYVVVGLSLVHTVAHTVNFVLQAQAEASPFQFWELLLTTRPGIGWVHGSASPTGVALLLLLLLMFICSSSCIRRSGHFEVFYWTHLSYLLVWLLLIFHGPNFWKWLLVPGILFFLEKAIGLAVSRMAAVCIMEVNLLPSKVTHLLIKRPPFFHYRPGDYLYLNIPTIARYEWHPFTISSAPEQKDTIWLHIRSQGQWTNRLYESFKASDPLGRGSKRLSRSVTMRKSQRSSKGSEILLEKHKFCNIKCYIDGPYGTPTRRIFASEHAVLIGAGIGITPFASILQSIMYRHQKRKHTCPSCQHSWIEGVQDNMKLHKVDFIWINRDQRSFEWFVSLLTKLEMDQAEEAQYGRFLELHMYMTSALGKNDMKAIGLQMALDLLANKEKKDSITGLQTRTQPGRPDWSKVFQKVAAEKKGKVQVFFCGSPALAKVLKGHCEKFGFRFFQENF

This assay addresses NADPH oxidase 5 (Homo sapiens) (UniProt Q96PH1). Put plainly: compounds shifting NOX5 Amplex Red fluorescence – cell-based, HEK293-NOX5, NOX inhibitor project, primary screen (AID 1161). Particulars: HEK293-NOX5, ionomycin, 45 min, higher = more signal.
On to `C[C@]1(C(=O)O)c2ccccc2C(=O)N(Cc2cc(C(F)(F)F)cc(C(F)(F)F)c2)[C@H]1c1ccc(CO)cc1`, for which the z-score was -0.714.
On to `C=CCOC(=O)[C@H]1[C@@H]2C(=O)O[C@@H](c3ccccc3)[C@@H](c3ccccc3)N2[C@@H](c2ccc(OCCOC(=O)[C@H]3C[C@H]4C(=O)NCC(=O)N4[C@H]3c3ccc(O)cc3)cc2)[C@]12C(=O)Nc1ccccc12`, for which the z-score amounted to 0.00131.
The figure for `COc1ccc([Si](C)(C)[C@H]2[C@H](CC(=O)N3CCC[C@H]3CO)O[C@@]3(C(=O)N(Cc4cccc(N5CCCCC5=O)c4)c4ccccc43)[C@@H]2C)cc1` is 4.92.
Regarding `C=CCNC(=O)[C@H]1[C@@H]2C(=O)O[C@@H](c3ccccc3)[C@@H](c3ccccc3)N2[C@@H](c2ccc(O)cc2)[C@]12C(=O)N(C(=O)OCCOC)c1ccc(C#Cc3ccc(OC)cc3)cc12`, the z-score amounted to 1.13.
In the case of `O=C(CS)NCCCCCCNC(=O)[C@H]1C[C@H]2C(=O)NCC(=O)N2[C@H]1c1cccc(OCCO)c1`, the z-score amounted to 0.769.
For the molecule `COc1cc(Cc2cc3c(c(-c4ccccc4)n2)[Si](C(C)C)(C(C)C)OC3)cc(OC)c1OC`, the z-score is 0.0407.
As for `Cc1c(NC(=O)/C(C#N)=C/C=C/c2ccc([N+](=O)[O-])cc2)c(=O)n(-c2ccccc2)n1C`, the z-score is 0.714.
As for `CCOC(=O)C[C@H]1[C@H](OC(=O)c2ccccc2-c2ccccc2)[C@@H](NC(=O)CC(C)C)c2cc(OCCCO)ccc2N1C(=O)c1ccccc1`, the z-score is -1.19.
As to `COCCOC(=O)N1C(=O)[C@@]2(c3cc(C#CCNC(N)=O)ccc31)[C@H](c1ccc(O)cc1)N1[C@H](c3ccccc3)[C@H](c3ccccc3)OC(=O)[C@H]1[C@@H]2C(=O)N1CCc2cc(OC)c(OC)cc2C1`, the z-score is 0.891.
